# Assay results from ChEMBL document CHEMBL2218924, “A broad activity screen in support of a chemogenomic map for kinase signalling research and drug discovery” (Biochem J, 2013).
# Target: G protein-coupled receptor kinase 5 (Homo sapiens) (UniProt P34947)
# Conditions: at 1 µM
# G protein-coupled receptor kinase 5 (Homo sapiens), sequence (P34947 whole entry, looked up): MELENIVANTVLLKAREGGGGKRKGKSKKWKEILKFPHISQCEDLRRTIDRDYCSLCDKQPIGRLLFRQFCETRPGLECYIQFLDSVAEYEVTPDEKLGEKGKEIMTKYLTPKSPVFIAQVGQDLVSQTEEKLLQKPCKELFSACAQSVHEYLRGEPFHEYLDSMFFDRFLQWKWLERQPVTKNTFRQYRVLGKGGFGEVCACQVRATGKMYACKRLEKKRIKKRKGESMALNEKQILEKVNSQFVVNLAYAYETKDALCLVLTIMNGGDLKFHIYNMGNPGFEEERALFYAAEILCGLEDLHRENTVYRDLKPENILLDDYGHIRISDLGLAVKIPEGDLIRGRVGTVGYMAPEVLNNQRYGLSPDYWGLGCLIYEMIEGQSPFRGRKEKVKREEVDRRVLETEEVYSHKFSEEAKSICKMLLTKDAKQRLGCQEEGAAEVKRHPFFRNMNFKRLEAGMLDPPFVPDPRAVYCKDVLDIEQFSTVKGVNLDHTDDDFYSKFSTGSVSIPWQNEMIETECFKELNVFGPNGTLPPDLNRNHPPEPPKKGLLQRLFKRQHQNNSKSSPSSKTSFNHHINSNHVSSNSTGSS
row,SMILES,residual activity [%]
1,Cn1cc(/C=C2\C(=O)Nc3ccc(S(N)(=O)=O)cc32)c2ccccc21,62
2,Oc1c2ccccc2c2c3c(cccc13)N=N2,84
3,Cc1cccc(-c2[nH]c(C(C)(C)C)nc2-c2ccc3c(c2)OCO3)n1,105
4,O=C1Nc2cc(Br)ccc2/C1=C1/Nc2ccccc2/C1=N\O,89
5,CCOc1cc2ncnc(Nc3cccc(Br)c3)c2cc1OCC,97
6,CCCC(=O)Oc1ccc2[nH]c(C(=O)c3cc4ccccc4[nH]3)cc2c1,104
7,Cn1cnc2cc3c(Nc4cccc(Br)c4)ncnc3cc21,109
8,O=C(Nc1cccc(Nc2cc(Nc3cccc(C(F)(F)F)c3)ncn2)c1)C1CC1,102
9,Oc1n[nH]c2nnc(-c3c(-c4ccccc4)nn4ccccc34)cc12,87
10,O=C1C(Cl)=C(N2C(=O)CCC2=O)C(=O)c2ccccc21,98
11,c1ccc2c(-c3ccncc3)c[nH]c2c1,98
12,CC(=O)O/N=C1\C(=C2\C(=O)Nc3cc(Br)ccc32)Nc2ccccc21,98
13,O=C1NC(=O)/C(=C\c2ccc3nccnc3c2)S1,103
14,CCN(CC)CCNC(=O)c1c(C)[nH]c(/C=C2\C(=O)Nc3ccc(Cl)cc32)c1C,68

# Target: G protein-coupled receptor kinase 6 (Homo sapiens) (UniProt P43250)
# Sequence (P43250 whole entry, looked up): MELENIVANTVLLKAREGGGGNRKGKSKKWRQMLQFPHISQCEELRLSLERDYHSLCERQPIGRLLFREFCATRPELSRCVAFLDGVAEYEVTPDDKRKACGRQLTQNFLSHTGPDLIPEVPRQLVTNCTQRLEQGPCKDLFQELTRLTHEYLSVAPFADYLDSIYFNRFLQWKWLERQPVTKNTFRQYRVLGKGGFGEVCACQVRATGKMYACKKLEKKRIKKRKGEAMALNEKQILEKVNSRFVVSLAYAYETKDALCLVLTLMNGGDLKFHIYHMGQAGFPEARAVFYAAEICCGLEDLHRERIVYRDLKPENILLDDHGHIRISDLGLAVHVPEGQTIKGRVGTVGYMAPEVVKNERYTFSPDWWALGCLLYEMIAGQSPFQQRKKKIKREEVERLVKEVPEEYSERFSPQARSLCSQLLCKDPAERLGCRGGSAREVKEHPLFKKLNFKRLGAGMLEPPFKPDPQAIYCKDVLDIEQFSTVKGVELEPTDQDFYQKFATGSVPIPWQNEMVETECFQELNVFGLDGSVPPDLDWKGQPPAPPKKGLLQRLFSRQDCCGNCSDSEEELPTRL
# Conditions: at 1 µM
row,SMILES,residual activity [%]
1,N#C/C(=C(\N)Sc1ccc(N)cc1)c1ccccc1C(F)(F)F,86
2,O=C1c2ccccc2-[n+]2ccc3c([nH]c4ccccc43)c21,88
3,CCCCc1c(-c2ccc(O)cc2)[nH]c2nccnc12,98
4,O=c1cc(-c2cccc3c2Sc2ccccc2S3)oc(N2CCOCC2)c1,100
5,COc1ccc(OC)c2c(=S)c3ccccc3[nH]c12,98
6,COc1cc2ncnc(Nc3ccc(Oc4ccccc4)cc3)c2cc1OC,93
7,Oc1ccc(Nc2nc(-c3ccc(Cl)cc3)cs2)cc1,103
8,CN(C)CCCn1cc(C2=C(c3c[nH]c4ccccc34)C(=O)NC2=O)c2ccccc21,87
9,CC(C)n1cnc2/c(=N/c3cccc(Cl)c3)nc(NCCO)[nH]c21,90
10,CNc1cc2c(Nc3cccc(Br)c3)ncnc2cn1,95
11,Nc1cccc(-c2cc3c(Oc4cccc(O)c4)ncnc3[nH]2)c1,93
12,O=C1NC(=O)c2cc(Nc3ccc(F)cc3)c(Nc3ccc(F)cc3)cc21,85
13,CO[C@@H]1[C@H](N(C)C(=O)c2ccccc2)C[C@H]2O[C@]1(C)n1c3ccccc3c3c4c(c5c6ccccc6n2c5c31)C(=O)NC4,79
14,CC(C)[C@H](CO)Nc1nc(Nc2cc(N)cc(Cl)c2)c2ncn(C(C)C)c2n1,90
15,O=C(O)c1ccc2c3c1cccc3c(=O)n1c3ccccc3nc21,100
16,COc1cccc(-c2cc(=O)c3ccccc3o2)c1N,99

row,SMILES,residual activity [%]
1,O=C1NC(=O)c2c1c1c3ccccc3[nH]c1c1[nH]c3cc(Br)ccc3c21,102
2,O=c1cc(N2CCNCC2)oc2c(-c3ccccc3)cccc12,102
3,Cn1cc(/C=C2\C(=O)Nc3ccc(S(N)(=O)=O)cc32)c2ccccc21,96
4,Oc1c2ccccc2c2c3c(cccc13)N=N2,87
5,Cc1cccc(-c2[nH]c(C(C)(C)C)nc2-c2ccc3c(c2)OCO3)n1,103
6,O=C1Nc2cc(Br)ccc2/C1=C1/Nc2ccccc2/C1=N\O,89
7,CCOc1cc2ncnc(Nc3cccc(Br)c3)c2cc1OCC,100
8,CCCC(=O)Oc1ccc2[nH]c(C(=O)c3cc4ccccc4[nH]3)cc2c1,93
9,Cn1cnc2cc3c(Nc4cccc(Br)c4)ncnc3cc21,97
10,O=C(Nc1cccc(Nc2cc(Nc3cccc(C(F)(F)F)c3)ncn2)c1)C1CC1,98
11,Oc1n[nH]c2nnc(-c3c(-c4ccccc4)nn4ccccc34)cc12,83
12,O=C1C(Cl)=C(N2C(=O)CCC2=O)C(=O)c2ccccc21,88
13,c1ccc2c(-c3ccncc3)c[nH]c2c1,87
14,CC(=O)O/N=C1\C(=C2\C(=O)Nc3cc(Br)ccc32)Nc2ccccc21,86
15,O=C1NC(=O)/C(=C\c2ccc3nccnc3c2)S1,90
16,CCN(CC)CCNC(=O)c1c(C)[nH]c(/C=C2\C(=O)Nc3ccc(Cl)cc32)c1C,68
